# Test results as given in the supplement of paper PMC6555819.
# Tested on: VDR:RXRa (NR concentration 270 nM, RXRa partner concentration 90 nM)
# Assay: PBM binding z-score (relative to random genomic background probes); higher = stronger binding; sequences stand for … in GC…GCGATTGACAGCGTAGAATGAAGG
# Procedure: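 Protein-binding microarray (Agilent 4x180K custom design, double-stranded 60-nt probes: 5' GC cap, 34-nt variable region, 24-nt constant primer region; full probe sequence given). Purified or IVT nuclear receptor:RXRα heterodimers (3:1 NR:RXRα, mostly 270:90 nM) or homodimers were incubated for 1 h in PBS with 2% milk and no ligand, then detected with Alexa488 antibodies. Fluorescence from o1-orientation probes (~5 replicates averaged) was converted to z-scores against 500 random hg19 background probes. Variable regions are seed direct-repeat (DR0–DR5) sites, all their single-nucleotide variants and half-site ablations.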
row,Sequence,PBM binding z-score
1,GTACCAAGGTGAATAGGTCGTTAATGAGTAGGCG,0.93
2,GCTTACGGGTTAAAGGTTATAGCATGAATAGAAT,3.18
3,TCTAGCAGGCCAGAGGGTTACTCAAGAGGTACGG,-0.176
4,GCGACGGGGGCAAAGCAGGTTACCATAAGGTTGG,3.84
5,ATCGAAAGGTCGAGGGTGAGTATACCCACCCGAA,2.68
6,TCTTGTAGATCAACAGAGGTTAAGAAAGTGCGCT,2.03
7,CTCGAAAGGTCTGTTGAGGTGAGTATACGGATAA,0.221
8,TCTATTAGTTGATCAGGGCAACCGAAACAGCGGA,0.669
9,GCATATACGTAATACAAGGTGAAAGTCCGATTGT,0.232
10,TAGCGTAGGTCAGATCGGGCCAGTATACGCTATA,0.856
11,CATACAGGGTCAGCTAGGCCACAGTAGGGACGGC,4.79
12,TAGCCTAGGTCATGGGCCAGTACACCACGCGAAC,2.38
13,CCTAGTTGGTCAAGGTCACACGCGCTATAGGTAC,4.29
14,CCTAATGGGCCATTCAGAGGTCATTGATCATATG,4.1
15,CGTCCAAGGTCAAGGTCAGTCAAAGAGACTCGAA,4.84
16,GGTACGAGGGCATTCGAGTTGATAGCATGGCGAT,3.71
17,TCGAGTAGGTTACCAATGGGGCAATCAGCTTTCT,0.0268
18,CCTAGTTGGTCAATGTCACACACGCTATAGGTAC,0.974
19,ACGATTAGTTGACTTAGGGCAACCGATACGACGC,0.161
20,CCTCGGAGGACAGAAGTTCAGAGCTGTCCGCTTT,0.197

row,Sequence,PBM binding z-score
1,AGAATTAGGTTACCAAAGATCAGGGAAACGCTTG,0.204
2,TAGCCTAGGTCATTCAGGGGCCAGTAGAGAAAGC,3.24
3,AGAATGAGGTTCTTAAGATCAGGGAATTGCGGTC,0.0724
4,CCGAGTAGGTTATGGGGCAGTCAGGCAACGGTGA,-0.397
5,TCGGGTAGGTTACCAATGGGGCATTCAGCTTTCT,0.639
6,CAAACTAGGTCAAGGTAAAAGTCGGTTTGTGCCA,1.79
7,TCTCGGAGGACACGAAGGTCAGTGCTTTCCAGAG,2.08
8,CAAACTAGGGCAAAGGTCAAAGTCGAGCCAACCA,5.41
9,GATACAGGATCAGCTAGAGGCCAGAGTATGGAAA,-0.569
10,TGAATGAGGTTAAAGATCAGGTAACGTGGCGTCG,1.92
11,CCTGACGGGTCACTCCAGGTTATAGCATCGGAGT,3.46
12,GGTGCTAGGTCAACTGATGGTCAGCTAAAGCTCG,1.89
13,TAATATAGGTAAAAGGTGAAAGTCGGTGTGGTAA,1.59
14,CCAGACAGGTGAAAGGTAACTCGGTCTGGTACGC,0.865
15,AGAATGAGTTTAAGATCAGGGAAACAGAATACAT,0.803
16,AAAATGAGGTTACCAAAGATCAGGGAAACGCTTG,1.94
17,CGTCCAAGGACAGCAGGTCAGTGAAAGCGACGTG,-0.0699
18,CGAACTAGGTCATAGACAGGACAGTGAATAGTAA,1.78
19,CAGCCTAGGTCAGGGCCCGTATAGGAGGAACGTT,0.0568
20,GCGACTGGGGCAAAGTAGGTTACCATAAGGTTGG,-0.0639
